Screening results as filed in PubChem BioAssay.
Sfp PPTase inh = qHTS Assay for Inhibitors of Bacillus subtilis Sfp phosphopantetheinyl transferase (PPTase); 310,000 compounds, 3.5% hits; Potency, µM, inactives show largest response in the series, negative = inhibition, hits mostly inhibitors; Biochemical Sfp PPTase activity, qHTS; 4'-phosphopantetheinyl transferase ffp (Bacillus subtilis), Q9F4F7;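 note: the enzyme is Sfp with the accession as filed and its product quenches rhodamine fluorescence; 0% = enzyme reaction without inhibitor and -100% = no enzyme wells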
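Buffer: 50 mM Hepes-Na pH 7.6, 10 mM MgCl2, 0.01% Nonidet P-40, 0.01% BSA. Enzyme 15 nM, pre-exposed to compound 15 min; substrates then added and fluorescence change tracked over 30 min.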
BAZ2B block = qHTS Assay for Inhibitors of BAZ2B. AID 504333, 2011. Potency, µM (highest dose often 114 µM), without a hit: at the top dose activity change, negative = inhibition, hits mostly inhibitors. 360,000 compounds, 4.4% hits. AlphaScreen BAZ2B-H3K14Ac peptide displacement; note: % is set by controls: 0 for no effect and ±100 for the full control effect; nearly all actives have a fitted effect of over 60% in size
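Complex of BAZ2B and biotin-H3K14Ac (50 nM apiece) forms over 30 min at RT, then faces library compounds up to 110 uM for another 30 min; AlphaScreen beads added, 20 min dark incubation, luminescence read.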
G9a block = qHTS Assay for Inhibitors of Histone Lysine Methyltransferase G9a. G9a H3K9 monomethylation, AlphaScreen, 2 h. Histone-lysine N-methyltransferase EHMT2 (Homo sapiens), Q96KQ7. Potency, µM (titrated, usually from 102 µM), without a hit: at the highest dose activity, negative = inhibition, most hits filed as inhibitors. AID 504332, 2011. 350,000 compounds, 8.8% hits; note: % is set by controls: 0 for no effect and ±100 for the full control effect; nearly all actives have a fitted effect of over 75% in size
Target sequence (Q96KQ7 913-1193 limits assumed): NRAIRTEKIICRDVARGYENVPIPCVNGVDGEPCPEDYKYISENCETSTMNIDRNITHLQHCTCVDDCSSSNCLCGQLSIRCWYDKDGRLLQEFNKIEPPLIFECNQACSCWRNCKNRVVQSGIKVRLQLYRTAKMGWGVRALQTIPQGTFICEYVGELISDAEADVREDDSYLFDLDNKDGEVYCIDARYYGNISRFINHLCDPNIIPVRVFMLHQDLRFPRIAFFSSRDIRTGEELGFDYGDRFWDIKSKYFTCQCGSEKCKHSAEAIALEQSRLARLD
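Readings reflect AlphaScreen signal from monomethyl-H3K9 antibody detection. HMT at 20 nM; substrate b-H3K9 500 nM; cofactor SAM 20 uM; 2 h RT reaction; compounds tested as titrations in qHTS with 15 min preincubation.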
JMJD2A Tudor = qHTS Assay for Inhibitors of JMJD2A-Tudor Domain. Lysine-specific demethylase 4A (Homo sapiens), O75164. Potency, µM (titrated, usually from 114 µM), inactives show at the highest dose activity change, negative = inhibition, hits mostly inhibitors. AID 504339, 2011. 390,000 compounds, 4.4% hits. AlphaScreen JMJD2A-Tudor / H3K4me3 peptide binding; note: % is set by controls: 0 for no effect and ±100 for the full control effect; nearly all actives have a fitted effect of over 50% in size
PLK1 PBD block = qHTS for Inhibitors of PLK1-PDB (polo-like kinase 1 - polo-box domain): Primary Screen; AID 720504, 2013; 360,000 compounds, 2.8% hits; Potency, µM, without a hit: max response, negative = inhibition, actives largely listed as inhibitors; Serine/threonine-protein kinase PLK1 (Homo sapiens), P53350; Plk1 PBD binding of FITC phosphopeptide, fluorescence polarization; note: series mostly up to about 57 µM; % is set by controls: 0 for no effect and ±100 for the full control effect; nearly all actives have a fitted effect of over 65% in size
HP1b binding inh = HTS for Inhibitors of HP1-beta Chromodomain Interactions with Methylated Histone Tails. Chromobox protein homolog 1 (Homo sapiens), P83916. AlphaScreen HP1-beta / biotin-H3K9me3 peptide binding. Potency, µM (doses to about 114 µM), without a hit: top-dose activity change, negative = inhibition, hits mostly inhibitors. 390,000 compounds, 0.56% hits; note: nearly all actives have a fitted effect of over 70% in size
Target sequence (P83916 whole entry, looked up): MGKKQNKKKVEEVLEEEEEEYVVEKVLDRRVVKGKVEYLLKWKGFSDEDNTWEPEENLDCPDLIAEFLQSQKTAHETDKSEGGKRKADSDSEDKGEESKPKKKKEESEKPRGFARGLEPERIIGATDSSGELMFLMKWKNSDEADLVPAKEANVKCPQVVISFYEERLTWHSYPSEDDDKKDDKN
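AlphaScreen: HP1-beta (50 nM) preformed 30 min with biotin-H3(1-18)K9me3 peptide (50 nM) in PBS pH 7.4, 0.01% Tween-20. Compound added for 30 min at RT, then streptavidin donor/nickel chelate acceptor beads (10 ug/mL) for 30 min.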
The depositor's hits bear a star; ? = inconclusive; · = no result given; [ ] = another dose, or the depositor's remark. This is a sample that favours compounds with a hit; in the whole collection about 12% have one here. Calls come from the whole dose curve; as a rule, active = well fitted curve in the direction sought with a large enough effect; inconclusive = small, poorly fitted or top-dose-only effect, or another doubt; inactive = no such curve, though single readings can be large; an effect the other way counts as inactive or inconclusive. Potency is the fitted concentration of half-maximal effect.

SMILES	Sfp PPTase inh	BAZ2B block	G9a block	JMJD2A Tudor	PLK1 PBD block	HP1b binding inh
COc1ccc(NC(=O)CN(c2cc(C)cc(C)c2)S(=O)(=O)c2c(C)n[nH]c2C)cc1	10%	6%	-16%	50µM*	30µM*	-9%
CC(C)NCCOCCOc1ccccc1F	-24%	50µM*	4.5µM*	1.8µM*	-7%	?
COc1ccc(N2CCN(C(=O)CCCCCn3c(=S)[nH]c4ccc(N5CCOCC5)cc4c3=O)CC2)cc1	·	·	·	·	2%	·
O=C(N/N=C/c1ccccc1O)NC12CC3CC(CC(C3)C1)C2	10%	-4%	57%	-15%	-2%	5%[57 µM]
CCCCc1ccc(NC(=S)Nc2ccc(Nc3ccc(OC)cc3)cc2)cc1	?	14µM*	13µM*	28µM*	15µM*	?
COc1ccccc1N1CCN(S(=O)(=O)c2ccc([N+](=O)[O-])cc2)CC1	·	·	·	·	-4%	·
CCC/C=C/C1C(=O)C2OC2C2(OCC(CC)(CC)CO2)C1CO (stereo not given)	1%	·	·	·	·	·
O=C(CSc1n[nH]c(-c2ccccc2)n1)N1CCN(c2ccc(F)cc2)CC1	·	-11%	-2%[59 µM]	-22%	·	7%[57 µM]
CCc1nnc(NC(=O)CSc2nc(-c3ccc(F)cc3)cc(-c3ccccc3)c2C#N)s1	32µM*	-3%	3.2µM*	-13%	-16%	25%
CCCCNc1nc2c(c(=O)n(Cc3ccc(Cl)cc3)c(=O)n2C)n1C	·	?	-4%[59 µM]	?	·	-4%
CS(=O)(=O)c1ccc(C(=O)N(Cc2ccccc2)c2ccccc2)cc1	5%	-3%	45µM*	-21%	-15%	4%
CC12CCC(C(=O)NCc3ccccc3Cl)(CC1=O)C2(C)C (stereo not given)	13%	-3%	?	8%	-2%	39%
COc1ccc(/C=N/Nc2snc(SC)c2C#N)cc1OC	?	45µM*	-11%[0.0925 µM]	?	4%	-33%
O=C(Nc1nc2ccc(F)cc2s1)C1=COCCO1	·	1%	50µM*	-7%	-14%	26%
COc1cccc(CNC(=O)CSC2=Nc3ccccc3C3=NC(C)C(=O)N23)c1OC (stereo not given)	·	2%	42%[59 µM]	-8%	·	67%
COc1ccc(C2=CC(c3ccc(OC)c(OC)c3)NC(=S)N2)cc1 (stereo not given)	12%	-27%	32µM*	-7%	?	58%
O=C1C2CCC(C2)C1CN1CCOCC1 (stereo not given)	·	·	·	-1%	3%	10%[57 µM]
COc1ccccc1NS(=O)(=O)c1ccc(NN=C2CCCC2)c([N+](=O)[O-])c1	-1%	?	25µM*	20µM*	-13%	?
CCOc1ccc(NC(=O)c2c(NC(=O)CNCCN3CCOCC3)sc3c2CCC3)cc1	4%	45µM*	40µM*	79µM*	-2%	3%
CCc1ccc(-c2nc(CN3CCC(C(=O)NCCN(CC)c4ccccc4)CC3)c(C)o2)cc1	-14%	?	?	50µM*	7%	?
O=C(Cn1c(=O)n(CC2CCCO2)c(=O)c2ccccc21)Nc1ccc(F)cc1F (stereo not given)	·	2%	5%[59 µM]	0%	·	44%
OCC[C@H]1C[C@@H](O)[C@H](O)[C@@]2(CCCCO2)O1	·	·	·	1%	3%	51%
CSc1ncc(C(=O)O)n1-c1ccc(F)cc1	11%	-3%	-47%	-22%	-6%	20%
COc1ccc(/C=N/n2cnn(Cc3ccccc3Cl)c2=S)cc1	25µM*	-34%	28µM*	-4%	27µM*	?
CCNc1ccc(S(=O)(=O)N(C)C)cc1NCC(=O)Nc1ccc(Br)cc1F	0%	?	14µM*	?	-12%	-28%
SMILES	Sfp PPTase inh	BAZ2B block	G9a block	JMJD2A Tudor	PLK1 PBD block	HP1b binding inh
CC(=O)N1c2ccc(S(=O)(=O)NCCC(=O)Nc3ccc(OC(F)(F)F)cc3)cc2CC1C (stereo not given)	20%	-3%	8%[59 µM]	?	6.7µM*	22%
O=c1cc(O)c2ccccc2n1Cc1ccccc1F	-2%	-10%	-32%	-21%	-4%	1%
COc1ccccc1/C=C/C=N/N1CCN(Cc2cccc3ccccc23)CC1	8%	32µM*	?	11µM*	3%	?
C[C@H]1CNC(=O)C(=O)N1C[C@H](Cc1ccc(O)cc1)NC(=O)CC12CC3CC(CC(C3)C1)C2	3%	-2%	71µM*	-14%	-10%	30%
O=C(CSc1nccc(=O)[nH]1)NCc1ccc2c(c1)OCO2	1%	-9%	?	-20%	-7%	25%
CC(=O)Nc1ccc(NC(=O)Cn2c(=O)n(-c3ccc(C)cc3)c(=O)c3oc4ccccc4c32)cc1	-3%	·	-2%	5%	0%	17%
CCN(CC)C(=O)CSc1nc2cc3c(cc2c(=O)n1Cc1ccc(OC)cc1)OCO3	13%	56µM*	?	79µM*	-26%	18%
C#CCOCCOCCOCCNc1nc(N2CCN(C(=O)[C@H]([C@@H](C)CC)n3cc([C@@H](N)CO)nn3)CC2)nc(N2CCN(C(=O)[C@H](CCCCN)n3cc([C@@H](N)C(C)CC)nn3)CC2)n1 (stereo not given in full)	-14%	50µM*	12%[12.7 µM]	50µM*	-3%	39%
CC(C(=O)Nc1ccc2c(c1)OCO2)N(C)CC(=O)Nc1ccc(Cl)cc1 (stereo not given)	·	·	·	2.2µM*	1%	?
Cc1ccccc1CS(=O)(=O)Cc1ccc(C(=O)NCc2ccccn2)o1	2%	50µM*	40%[0.501 µM]	-17%	-10%	40%
O=C(Cc1ccc(S(=O)(=O)N2CCOCC2)s1)Nc1nc2c(s1)CCCC2	-107%	18µM*	·	56µM*	?	?
O=C(O)c1ccc(C2NCC(c3ccccc3Cl)c3c2[nH]c2ccccc32)cc1 (stereo not given)	-11%	-33%	-7%[59 µM]	?	-5%	6%
CCN(CC)S(=O)(=O)c1cccc(C(=O)Nc2ccc(S(=O)(=O)NC3=NCCCCC3)cc2)c1	·	1%	16µM*	-17%	-7%	3%
